Most compounds without a hit are left out; they make up all but 2.8% or so of the library.
SNCA expr inh – inhibitors of alpha-synuclein (SNCA) gene expression; HEK-293 SNCA-luciferase knock-in, luminescence, 24 h; hit rate 0.17% among 140,000; Potency, µM (top dose mostly 57.2 µM), hits mostly inhibitors; further: nearly all actives have a fitted effect of over 45% in size
IP6K1 inh – inhibitors of human IP6K1; IP6K1 kinase, ADP-Glo luminescence, 2 h; stronger effect = lower value; activity change, % (series mostly up to about 58 µM); hit rate 0.81% among 140,000; in the data active means activity change below about -25%
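ADP-Glo luminescence measures ADP made by human IP6K1 during a 2 h RT reaction with ATP/IP6 (mix at 1.3 mM/130 uM); top library doses 57.5 and 19.1 uM final.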
KDM5B inh – inhibitors of human KDM5B histone demethylase; Potency, µM (series often up to 57.7 µM), usual class: inhibitors; hit rate 2.6% among 220,000; Q9UGL1; KDM5B demethylase, FDH-coupled NADH fluorescence (FDH is formaldehyde dehydrogenase); further: nearly all actives have a fitted effect of over 70% in size
Target sequence (Q9UGL1 whole entry, looked up): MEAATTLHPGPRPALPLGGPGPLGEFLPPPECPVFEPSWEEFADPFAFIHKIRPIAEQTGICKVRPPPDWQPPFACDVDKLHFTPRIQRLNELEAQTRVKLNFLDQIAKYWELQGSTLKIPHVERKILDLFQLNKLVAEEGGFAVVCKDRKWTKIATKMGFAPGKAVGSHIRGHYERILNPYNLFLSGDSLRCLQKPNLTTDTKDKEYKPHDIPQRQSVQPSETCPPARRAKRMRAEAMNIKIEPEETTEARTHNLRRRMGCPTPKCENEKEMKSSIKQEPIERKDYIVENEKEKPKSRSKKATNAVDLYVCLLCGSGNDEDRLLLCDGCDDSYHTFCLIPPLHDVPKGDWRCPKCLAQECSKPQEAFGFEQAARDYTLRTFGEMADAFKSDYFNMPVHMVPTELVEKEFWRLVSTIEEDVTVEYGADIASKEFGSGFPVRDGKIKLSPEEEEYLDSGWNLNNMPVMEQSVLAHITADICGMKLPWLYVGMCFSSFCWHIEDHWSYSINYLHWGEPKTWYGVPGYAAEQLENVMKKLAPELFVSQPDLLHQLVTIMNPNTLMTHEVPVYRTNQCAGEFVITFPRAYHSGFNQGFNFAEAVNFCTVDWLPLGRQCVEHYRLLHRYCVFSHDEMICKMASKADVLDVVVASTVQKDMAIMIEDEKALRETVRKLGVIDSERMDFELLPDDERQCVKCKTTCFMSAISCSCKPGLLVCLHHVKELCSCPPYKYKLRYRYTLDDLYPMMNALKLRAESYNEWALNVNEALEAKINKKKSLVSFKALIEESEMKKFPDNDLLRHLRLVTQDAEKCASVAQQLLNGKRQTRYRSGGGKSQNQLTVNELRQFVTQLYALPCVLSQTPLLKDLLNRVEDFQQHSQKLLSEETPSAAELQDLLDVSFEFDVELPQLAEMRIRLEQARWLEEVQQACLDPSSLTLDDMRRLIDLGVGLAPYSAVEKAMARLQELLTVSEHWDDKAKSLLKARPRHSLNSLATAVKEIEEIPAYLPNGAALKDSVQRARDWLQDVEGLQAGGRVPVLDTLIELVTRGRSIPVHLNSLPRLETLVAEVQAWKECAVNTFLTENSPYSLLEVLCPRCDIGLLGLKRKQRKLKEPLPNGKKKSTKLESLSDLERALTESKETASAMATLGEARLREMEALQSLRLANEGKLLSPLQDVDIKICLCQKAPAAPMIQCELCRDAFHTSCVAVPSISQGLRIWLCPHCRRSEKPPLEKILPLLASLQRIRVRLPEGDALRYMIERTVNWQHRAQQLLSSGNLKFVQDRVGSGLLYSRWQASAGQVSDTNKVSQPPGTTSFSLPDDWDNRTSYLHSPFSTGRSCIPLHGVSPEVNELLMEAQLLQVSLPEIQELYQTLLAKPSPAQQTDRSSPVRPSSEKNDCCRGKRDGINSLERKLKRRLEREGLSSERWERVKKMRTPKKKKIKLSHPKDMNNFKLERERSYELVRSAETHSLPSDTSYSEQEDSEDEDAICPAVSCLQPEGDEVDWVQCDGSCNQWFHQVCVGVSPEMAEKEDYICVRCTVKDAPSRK
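qHTS format, multiple compound concentrations. Buffer 50 mM HEPES pH 7.5/0.01% Tween-20; 200 nM KDM5BΔAP final; 10 min compound preincubation; substrate-mix levels 12.5 µM peptide, 25 µM α-KG, 0.25 mM NAD⁺; 30 min RT; ΔRFU.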
SNCA viab count – reduces viability of HEK-293 SNCA reporter cells; HEK-293-SNCA-luc viability, GF-AFC fluorescence, 24 h; Potency, µM (series often up to 57.1 µM), actives largely listed as cytotoxic; hit rate 0.12% among 150,000; AID 1671193; further: nearly all actives have a fitted effect of over 30% in size
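HEK-293-SNCA-luc cells (1500/well) plated 24 h, then exposed 24 h to a dilution series; GF-AFC added 30 min at 37C, fluorescence 405/540 nm; normalised to medium-only and DMSO wells, Hill fit.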
Large screens that a line does not name were inactive. Unless noted, the call rests on the fitted dose curve; in most records, active means well fitted curve in the direction sought with a large enough effect; inconclusive means small, poorly fitted or top-dose-only effect, or another doubt; inactive means no such curve, though single readings can be large; an effect the other way counts as inactive or inconclusive.

CC(C)Nc1nc(-c2cc3c4c(c2)CC(=O)N4CCC3)cs1	none (no result: SNCA expr inh, IP6K1 inh, SNCA viab count)
CC(=O)NCC(=O)NC1CC(C)(C)Cc2nc(N(C)Cc3ccccc3)ncc21 (stereo unspecified)	KDM5B inh 31.6µM
CCN(CC)CCNC(=O)c1ccc2c(c1)n(Cc1cccc(F)c1)c(=O)c1ccnn12	SNCA expr inh inconclusive, KDM5B inh 28.2µM
COCCNC(=O)c1nc(-c2ccc(F)cc2)c2cnccn12	KDM5B inh 32µM
O=C(NCCc1cnc[nH]1)c1ccc(-c2ncc3cnc(-c4cccc(F)c4)cn23)cc1	KDM5B inh inconclusive
Cc1occc(=O)c1O[C@@H]1O[C@H](CO)[C@@H](O)[C@H](O)[C@H]1O	none (no result: SNCA expr inh, KDM5B inh)
CCC(C(=O)NCc1nnc2c(-c3nc(C(C)C)no3)cccn12)c1ccccc1 (stereo unspecified)	KDM5B inh 12.6µM
COc1ccccc1N1CCN(S(=O)(=O)c2ccc(F)c(C(=O)Nc3ccc(Cl)cc3C(F)(F)F)c2)CC1	IP6K1 inh -34
CN(C)CCNC(=O)c1ccnc(-c2nnc3ccc(Nc4ccccc4)nn23)c1	none
CC(=O)Nc1ccc(CN2CC[C@H](c3nnc(C(C)(C)C)o3)C2)cc1	none
Cn1nccc1C(O)c1cc2n(n1)CCN(C/C=C/c1ccccc1)C2 (stereo unspecified)	KDM5B inh 32µM
Cc1ncoc1C(=O)NCC1Cn2cccc2CN1Cc1ccccc1 (stereo unspecified)	KDM5B inh 28µM
O=C(NCc1ccccc1)c1nc2c(o1)CCN(Cc1ccc(F)c(Cl)c1)CC2	KDM5B inh 28µM
COc1ccc(C(=O)Nc2ccc3oc(-c4ccccc4OC)cc(=O)c3c2)cc1	none (no result: SNCA expr inh, IP6K1 inh, SNCA viab count)
O=C(NCc1nnc2ccc(-c3ccc(Cl)cc3)nn12)c1ccc(Cl)s1	KDM5B inh 5.01µM
COc1cc(Cl)ccc1-c1cccc(COc2cnc3c(ccn3CC(=O)O)c2)c1	KDM5B inh 35µM
CC1(C(=O)Nc2ccccc2)CN(Cc2ccccc2)Cc2ccc(N3CCOCC3)nc21 (stereo unspecified)	SNCA expr inh inconclusive, KDM5B inh 13µM
COCc1nc2nc(-c3ccccc3)c(Nc3ccc(F)cc3)cc2n1C	KDM5B inh 31.6µM
CC(C)C(NC(=O)c1ccccc1Cl)C(=O)NOCc1ccccc1 (stereo unspecified)	none (no result: SNCA expr inh, IP6K1 inh, SNCA viab count)
COc1ccc(CN2CCNc3cnc(Nc4ccccc4)cc3C2)cc1O	KDM5B inh 40µM
Cc1cc(C(=O)COC(=O)c2cc3ccccc3oc2=O)c(C)n1C1CC1	none (no result: SNCA expr inh, IP6K1 inh, SNCA viab count)
Cc1cc(C2CCC2)nc(N2C[C@@H](C)[C@@](C)(O)C2)n1	SNCA expr inh inconclusive, KDM5B inh 28µM
CCc1noc(-c2cccn3c(CNC(=O)Cc4cccc(F)c4)nnc23)n1	KDM5B inh 25.1µM
c1cn(-c2ccc(Oc3nn[nH]n3)cc2)c(-c2cc3n(n2)CCNC3)n1	KDM5B inh 18µM
Cc1c(-c2ccc(F)cc2)[nH]c2ccc(CNC(=O)CCN3CCCO3)cc12	KDM5B inh 32µM
Cc1cc(S(=O)(=O)c2ccc([N+](=O)[O-])cn2)ccc1Br	none (no result: SNCA expr inh, IP6K1 inh, SNCA viab count)
CN(C)C[C@@H]1CN(c2ncccn2)C[C@H]1NC(=O)c1ccc2[nH]ccc2c1	KDM5B inh 31.6µM
Cc1cc(SCC(=O)Nc2sccc2C(N)=O)nc2ccccc12	none (no result: SNCA expr inh, IP6K1 inh, SNCA viab count)
CC(C)CN(C(=O)CC1COc2ccc(C(=O)N(C)C)cc2N1C)C1CC1 (stereo unspecified)	none
O=C(NC[C@H]1O[C@@H](CO)[C@@H](O)[C@H]1N1CCN(c2ccccn2)CC1)Nc1ccccc1	none
CC(C)(C)C1CCC2(CC1)NC(=O)N(CC(=O)Nc1ccccc1)C2=O (stereo unspecified)	none
CC(C)c1ccc(C(O)Cn2ccn3nc(-c4ccc(F)cc4)cc3c2=O)cc1 (stereo unspecified)	KDM5B inh 25µM
CN1C(=O)C(CC(=O)NCC2CCN(Cc3ccccc3F)CC2)=C2CCCCC21 (stereo unspecified)	none
CNC(=O)[C@@H]1C[C@H]2CN(Cc3ccc(OC)cc3)C(=O)c3cccc(c32)N1C(=O)c1cccs1	none (no result: KDM5B inh)
C[C@@H]1CC[C@@]23CC[C@]4(C)[C@@](C=CC5[C@@]6(C)CC[C@H](O)C(C)(C)C6CC[C@]54C)(OC2=O)C3[C@H]1C (stereo partly specified)	none (no result: SNCA expr inh, KDM5B inh)
Cn1c(CN2CCCN(C(=O)c3ccoc3)CC2)nnc1C1CC(N)C1 (stereo unspecified)	none
Cc1cc(C(=O)N2CCC(C(=O)N3CCCCCCNC(=O)CC3)CC2)nn1C	none
CCC(=O)NCc1nnc2c(-c3nc(C(C)C)no3)cccn12	KDM5B inh inconclusive
O=C(NC1CC1)c1cn(-c2ccccc2)nc1-c1ccccc1	none (no result: SNCA expr inh, IP6K1 inh, SNCA viab count)
CCC1C(=O)N(C)c2cnc(Nc3ccc(C(=O)NC4CCC(N5CCN(CC6CC6)CC5)CC4)cc3OC)nc2N1C(C)C (stereo unspecified)	SNCA viab count 24µM (no result: SNCA expr inh, KDM5B inh)
N#Cc1cccc(C(=O)NCc2nnc3ccc(-c4ccc(F)cc4)nn23)c1	KDM5B inh 28µM
CCOc1cccc(-c2noc(-c3nnn4c3COC(c3ccc(Cl)cc3)C4)n2)c1 (stereo unspecified)	SNCA expr inh inconclusive, KDM5B inh 22µM
Cc1oc(-c2ccc3ccccc3c2)nc1CN1CCNC(=O)C1	KDM5B inh 28.2µM
Cn1c(C(=O)N2CCN(c3ccccn3)CC2)nc2nc(-c3ccccc3)c(Cl)cc21	SNCA expr inh inconclusive, KDM5B inh 35.5µM, SNCA viab count inconclusive
Nn1c(SCc2ncc(-c3ccccc3)o2)nnc1-c1cccc(Cl)c1	none (no result: SNCA expr inh, IP6K1 inh, SNCA viab count)
COc1ccccc1-c1cc2c(ccn2C)c(C(=O)NCc2c(C)cc(C)[nH]c2=O)n1	KDM5B inh 35µM
COc1ccccc1-c1cccc(C(=O)N2CCC[C@H]2C(=O)NCC(F)(F)F)c1	none (no result: KDM5B inh)
CC(C)(C)c1nc(C(=O)NCc2ccc(F)cc2)n2ccncc12	KDM5B inh 100µM
CN1CCN(c2cc(N3CC[C@H](CO)[C@H](O)C3)nc(N)n2)CC1	none
COc1ccc(CN2CCC3(CC(Cc4ccccc4)=NO3)C2)cc1 (stereo unspecified)	KDM5B inh 25µM
O=[S+]([O-])(c1cccs1)N1CCn2c(nnc2-c2ccc(Cl)cc2)C1	none
CCCCOC(=O)N1CCC(OC)c2ccccc2N(C)C(=O)C1 (stereo unspecified)	none (no result: SNCA expr inh, KDM5B inh, SNCA viab count)
COC(=O)CNC(=O)c1nc(-c2ccc(F)cc2)c2cnccn12	KDM5B inh 40µM
O=C1CN(C(=O)CCC(=O)N2CCc3c(nc4cc(-c5ccccc5)[nH]n4c3=O)C2)c2ccccc2N1	KDM5B inh 28µM
CN(C)c1ccc(CN2CCNc3cc(Nc4ccccc4)ncc3C2)cc1	KDM5B inh 40µM, SNCA viab count inconclusive
NC(=O)C1(C(=O)NCc2nc(-c3cccc(F)c3)c(-c3ccccn3)[nH]2)CC1	none

Screening results as filed in PubChem BioAssay.
